# Laboratory results published in the supplement of paper PMC8728848.
# Only a selection was taken, and the strongest signals are over-represented in it overall.
# Legend:
# Experiment in all cases: glycan array binding signal (z-score within array); higher = stronger binding
# Conditions in all cases: glycan notation: IUPAC condensed, linker removed
# [1] = biological target: Fuc(a1-2)Gal(b1-3)GalNAc(b1-3)Gal(a1-4)Gal(b1-4)Glc
# How it was run: (§1)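 Negative Z-scores can be read as non-binding. The Z-score is calculated within each array and then averaged across arrays of one protein sequence at different concentrations or buffers and across linkers. Arrays, 3228 in all, were curated from the Consortium for Functional Glycomics database and kept only where the protein sequence was available.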
# [2] = biological target: Fuc(a1-2)Gal(b1-3)GlcNAc(b1-3)Gal(b1-4)Glc
# How it was run: as §1
# [3] = biological target: Fuc(a1-2)[GalNAc(a1-3)]Gal(b1-4)Glc
# How it was run: as §1
# Fuc(a1-3)GlcNAc = biological target: Fuc(a1-3)GlcNAc
# How it was run: as §1
# [4] = biological target: Fuc(a1-3)[Gal(b1-4)]Glc6S
# How it was run: as §1
# Gal(b1-3)GalNAc = biological target: Gal(b1-3)GalNAc
# How it was run: as §1
# [5] = biological target: Gal(b1-3)GalNAc(b1-4)[Neu5Ac(a2-3)]Gal(b1-4)Glc
# How it was run: as §1
# [6] = biological target: Gal(b1-3)GlcNAc(b1-3)Gal(b1-4)Glc
# How it was run: as §1
# [7] = biological target: Gal(b1-3)[Neu5Ac(a2-6)]GlcNAc(b1-6)Gal(b1-4)Glc
# How it was run: as §1
# [8] = biological target: Gal(b1-4)GlcNAc(b1-3)Gal(b1-4)Glc
# How it was run: as §1
# Gal4S(b1-4)GlcNAc = biological target: Gal4S(b1-4)GlcNAc
# How it was run: as §1
# Gal4S6S(b1-4)GlcNAc = biological target: Gal4S6S(b1-4)GlcNAc
# How it was run: as §1
# Glc(b1-4)Glc = biological target: Glc(b1-4)Glc
# How it was run: as §1
# [9] = biological target: GlcNAc(b1-3)Gal(b1-4)GlcNAc(b1-3)Gal(b1-4)GlcNAc
# How it was run: as §1
# [10] = biological target: Man(a1-2)Man(a1-2)Man(a1-3)Man
# How it was run: as §1
# [11] = biological target: Man(a1-2)Man(a1-6)[Man(a1-3)]Man(a1-6)[Man(a1-2)Man(a1-2)Man(a1-3)]Man
# How it was run: as §1
# [12] = biological target: Neu5Ac(a2-3)Gal(b1-4)GlcNAc(b1-3)Gal(b1-4)GlcNAc(b1-3)Gal(b1-4)GlcNAc
# How it was run: as §1
# [13] = biological target: Neu5Ac(a2-6)Gal(b1-4)GlcNAc(b1-2)Man(a1-3)[GlcNAc(b1-2)Man(b1-4)GlcNAc(b1-2)Man(a1-6)]Man(b1-4)GlcNAc(b1-4)GlcNAc
# How it was run: as §1
# [14] = biological target: Neu5Ac(a2-6)Gal(b1-4)GlcNAc6S
# How it was run: as §1
# Neu5Ac(a2-6)GalNAc = biological target: Neu5Ac(a2-6)GalNAc
# How it was run: as §1
# [15] = biological target: Neu5Ac(a2-8)Neu5Ac(a2-8)Neu5Ac(a2-3)Gal(b1-4)Glc
# How it was run: as §1
# Fuc(a1-2)Gal(b1-4)Glc6S = biological target: Fuc(a1-2)Gal(b1-4)Glc6S
# How it was run: as §1
# [16] = biological target: Fuc(a1-2)Gal(b1-4)[Fuc(a1-3)]GlcNAc(b1-3)Gal(b1-4)[Fuc(a1-3)]GlcNAc(b1-3)Gal(b1-4)[Fuc(a1-3)]GlcNAc
# How it was run: as §1
# Fuc(a1-2)Gal6S(b1-4)Glc = biological target: Fuc(a1-2)Gal6S(b1-4)Glc
# How it was run: as §1
# [17] = biological target: Fuc(a1-2)[Gal(a1-3)]Gal(b1-3)GlcNAc
# How it was run: as §1
# [18] = biological target: Fuc(a1-2)[Gal(a1-3)]Gal(b1-4)Glc
# How it was run: as §1
# [19] = biological target: Fuc(a1-2)[Gal(a1-3)]Gal(b1-4)GlcNAc
# How it was run: as §1
# [20] = biological target: Fuc(a1-2)[GalNAc(b1-3)]Gal
# How it was run: as §1
# [21] = biological target: Fuc(a1-3)[Gal(b1-4)]GlcNAc6S
# How it was run: as §1
# Gal(a1-3)Gal(b1-4)GlcNAc = biological target: Gal(a1-3)Gal(b1-4)GlcNAc
# How it was run: as §1
# Gal(b1-2)Gal = biological target: Gal(b1-2)Gal
# How it was run: as §1
# [22] = biological target: Gal(b1-3)GalNAc(b1-4)Gal(b1-4)Glc
# How it was run: as §1
# [23] = biological target: Gal(b1-3)[Fuc(a1-4)]GlcNAc
# How it was run: as §1
# [24] = biological target: Gal(b1-3)[Fuc(a1-4)]GlcNAc(b1-3)Gal(b1-4)GlcNAc
# How it was run: as §1
# [25] = biological target: Gal3S(b1-3)[Fuc(a1-4)]GlcNAc
# How it was run: as §1
# Gal3S(b1-4)Glc = biological target: Gal3S(b1-4)Glc
# How it was run: as §1
# [26] = biological target: GalNAc(b1-3)Gal(a1-4)Gal(b1-4)GlcNAc
# How it was run: as §1
# GlcA(b1-3)Gal = biological target: GlcA(b1-3)Gal
# How it was run: as §1
# GlcNAc(b1-3)Gal = biological target: GlcNAc(b1-3)Gal
# How it was run: as §1
# [27] = biological target: GlcNAc(b1-4)Gal(b1-4)GlcNAc
# How it was run: as §1
# GlcNAc(b1-4)GlcNAc = biological target: GlcNAc(b1-4)GlcNAc
# How it was run: as §1
# [28] = biological target: Neu5Ac(a2-3)Gal(b1-3)GlcNAc(b1-3)Gal(b1-3)GlcNAc
# How it was run: as §1
# [29] = biological target: Neu5Ac(a2-3)Gal(b1-4)GlcNAc(b1-6)[Gal(b1-3)]GalNAc
# How it was run: as §1
# [30] = biological target: Neu5Ac(a2-6)Gal(b1-4)GlcNAc(b1-2)Man(a1-3)[GlcNAc(b1-2)Man(a1-6)]Man(b1-4)GlcNAc(b1-4)GlcNAc
# How it was run: as §1
# [31] = biological target: Neu5Ac(a2-6)Gal(b1-4)GlcNAc(b1-2)Man(a1-6)[GlcNAc(b1-2)Man(a1-3)]Man(b1-4)GlcNAc(b1-4)GlcNAc
# How it was run: as §1
# [32] = biological target: Neu5Ac(a2-6)Gal(b1-4)GlcNAc(b1-3)Gal(b1-4)[Fuc(a1-3)]GlcNAc(b1-3)Gal(b1-4)[Fuc(a1-3)]GlcNAc
# How it was run: as §1
# [33] = biological target: Neu5Gc(b2-6)Gal(b1-4)GlcNAc
# How it was run: as §1
binder,measurement,setting,value
TbCVNHOb (Tuber borchii) (protein) MSFYASSEDVRTIEEGGRTWLVGRARRADGSWQDIKLDLDNIIGNRDGHLTWGEQNFTQSASDIRFNFEGGSNVPVLRAKLRNAAGGEQESDLNLGERLTNNNGDLVFN,glycan array binding signal (z-score),[1],0.303
same,glycan array binding signal (z-score),[2],1.56
same,glycan array binding signal (z-score),[3],-0.147
same,glycan array binding signal (z-score),Fuc(a1-3)GlcNAc,0.012
same,glycan array binding signal (z-score),[4],0.185
same,glycan array binding signal (z-score),Gal(b1-3)GalNAc,-0.117
same,glycan array binding signal (z-score),[5],-0.245
same,glycan array binding signal (z-score),[6],5.86
same,glycan array binding signal (z-score),[7],1.4
same,glycan array binding signal (z-score),[8],2.32
same,glycan array binding signal (z-score),Gal4S(b1-4)GlcNAc,0.051
same,glycan array binding signal (z-score),Gal4S6S(b1-4)GlcNAc,-0.061
same,glycan array binding signal (z-score),Glc(b1-4)Glc,-0.189
same,glycan array binding signal (z-score),[9],-0.144
same,glycan array binding signal (z-score),[10],1.35
same,glycan array binding signal (z-score),[11],-0.185
same,glycan array binding signal (z-score),[12],-0.237
same,glycan array binding signal (z-score),[13],-0.008
same,glycan array binding signal (z-score),[14],-0.275
same,glycan array binding signal (z-score),Neu5Ac(a2-6)GalNAc,-0.28
same,glycan array binding signal (z-score),[15],-0.118
"Gal 8 (Homo sapiens), O00214 (protein) MMLSLNNLQNIIYNPVIPFVGTIPDQLDPGTLIVIRGHVPSDADRFQVDLQNGSSMKPRADVAFHFNPRFKRAGCIVCNTLINEKWGREEITYDTPFKREKSFEIVIMVKDKFQVAVNGKHTLLYGHRIGPEKIDTLGIYGKVNIHSIGFSFSSDLQSTQASSLELTEISRENVPKSGTPQLPSNRGGDISKIAPRTVYTKSKDSTVNHTLTCTKIPPMNYVSKRLPFAARLNTPMGPGRTVVVKGEVNANAKSFNVDLLAGKSKDIALHLNPRLNIKAFVRNSFLQESWGEEERNITSFPFSPGMYFEMIIYCDVREFKVAVNGVHSLEYKHRFKELSSIDTLEINGDIHLLEVRSW",glycan array binding signal (z-score),[1],-0.141
same,glycan array binding signal (z-score),Fuc(a1-2)Gal(b1-4)Glc6S,0.286
same,glycan array binding signal (z-score),[16],-0.386
same,glycan array binding signal (z-score),Fuc(a1-2)Gal6S(b1-4)Glc,-0.427
same,glycan array binding signal (z-score),[17],3.58
same,glycan array binding signal (z-score),[18],5.02
same,glycan array binding signal (z-score),[19],4.8
same,glycan array binding signal (z-score),[3],4.22
same,glycan array binding signal (z-score),[20],0.118
same,glycan array binding signal (z-score),[21],-0.432
same,glycan array binding signal (z-score),Gal(a1-3)Gal(b1-4)GlcNAc,0.236
same,glycan array binding signal (z-score),Gal(b1-2)Gal,-0.401
same,glycan array binding signal (z-score),[22],0.32
same,glycan array binding signal (z-score),[23],-0.413
same,glycan array binding signal (z-score),[24],0.294
same,glycan array binding signal (z-score),[8],2.43
same,glycan array binding signal (z-score),[25],-0.42
same,glycan array binding signal (z-score),Gal3S(b1-4)Glc,0.286
same,glycan array binding signal (z-score),Gal4S(b1-4)GlcNAc,-0.395
same,glycan array binding signal (z-score),[26],0.145
same,glycan array binding signal (z-score),GlcA(b1-3)Gal,-0.451
same,glycan array binding signal (z-score),GlcNAc(b1-3)Gal,-0.434
same,glycan array binding signal (z-score),[27],-0.425
same,glycan array binding signal (z-score),GlcNAc(b1-4)GlcNAc,-0.449
same,glycan array binding signal (z-score),[28],0.949
same,glycan array binding signal (z-score),[29],0.196
same,glycan array binding signal (z-score),[30],-0.45
same,glycan array binding signal (z-score),[31],-0.442
same,glycan array binding signal (z-score),[32],-0.365
same,glycan array binding signal (z-score),[33],-0.452
